Bioassay records from PubChem.
Most compounds without a hit are left out; they make up all but 3.1% or so of the library.
Caspase-1 inhib = allosteric or competitive inhibitors of human caspase-1 | 0.03% of 75,000 active | Caspase-1 enzyme, Ac-WEHD-AFC fluorogenic rate | P29466 | Potency, µM (doses to about 57.5 µM), inactives show top-dose activity change, negative = inhibition, hits mostly inhibitors;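 further: plate controls were vehicle for no effect and no substrate for full effect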
Luciferase inh = firefly luciferase inhibition; P08659; purified firefly luciferase, luminescence, 8 min; Potency, µM (titrated, usually from 57.1 µM), inactives show at the highest dose activity change, negative = inhibition, usual class: inhibitors; 2.2% of 72,000 active; further: on the % scale 0 is the no-effect control and ±100 the full control effect; nearly all actives have a fitted effect of over 40% in size
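Luminescence read-out after 8 min at room temperature; enzyme reaction used luciferin plus 10 uM ATP (linear range) in imidazole buffer pH 7.2 with KCl, MgCl2, Tween 20 and BSA. Each sample was run as a titration.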
GBA activity = alters purified human glucocerebrosidase activity | Potency, µM | P04062 | purified enzyme, resorufin glucoside fluorescence (screen aimed at inhibitors), 20 min | AID 360 | 1.1% of 48,000 active; in the data active means potency below about 15 µM; inconclusive means mostly about 16 µM to 33 µM;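 further: the screen sought inhibitors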
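Normal human glucocerebrosidase (0.2 nM final) was assayed with resorufin β-D-glucopyranoside (30 uM final) in 50mM citric acid/KH2PO4, 10mM sodium taurocholate, 0.01% tween-20, pH 5.9. Compounds were titrated; fluorescence (Ex 548, Em 600) read after 20 min at RT.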
Casp7 inh = caspase-7 (human) inhibition, allosteric or competitive; P55210; recombinant caspase-7, Ac-DEVD-AFC fluorescence rate; Potency, µM (series often up to 57.5 µM), without a hit: at the highest dose activity change, negative = inhibition, actives largely listed as inhibitors; 0.02% of 75,000 active; AID 889; active means well fitted inhibition curve with a large enough effect in the main read-out, with a control signal flat, not every such curve was filed as active; inconclusive means small, poorly fitted or top-dose-only effect, or a change in a side signal; further: % of control where 0% means no effect
PK Bst = alters activity of Bacillus stearothermophilus pyruvate kinase; Potency, µM; purified pyruvate kinase, luminescence ATP production; ribose 5-phosphate activator present at AC10; AID 361; 1.2% of 51,000 active; in the data active means potency below about 11 µM; inconclusive means mostly about 12 µM to 25 µM;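 the screen sought inhibitors and activators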;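 further: scaled between full activation by ribose 5 phosphate and full inhibition by luteolin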
Numbers without * were called inactive; i = inactive; u = inconclusive; x = not tested or not shown; [ ] = dose if it differs, or a comment. Unless noted, the call rests on the fitted dose curve; in most records, active means well fitted inhibition curve with a large enough effect; inconclusive means small, poorly fitted or top-dose-only effect; inactive means flat fitted curve, though single readings scatter. Potency means the concentration at half of the fitted maximal effect.

SMILES	Caspase-1 inhib	Luciferase inh	GBA activity	Casp7 inh	PK Bst
Cc1cc(O)ccc1Nc1nc(-c2sc(N)nc2C)cs1	-1%	-1%	>77	0%	>57
Clc1ccc(CSC2=NCCN2)cc1Cl	2%[11.5 µM]	1%[11.4 µM]	x	0%[11.5 µM]	x
O=C(Nc1cccnc1)c1ccc(Oc2ccccc2)cc1	-1%	13µM*	15*	2%	i
Cc1ccc2nc(/C(C#N)=N/O)[nH]c2c1	-5%	25µM*	>77	-2%	x
CCN1CCN(Cc2ccc(NC(=O)Nc3ccccc3)cc2)CC1	-2%	13µM*	x	-1%	x
COc1cc(NC(=O)c2cc(C(C)C)on2)cc(OC)c1OC	1%	-7%	x	-1%	x
c1ccc(COc2ccc(OCCOCCn3cncn3)cc2)cc1	-8%	16µM*	>77	-2%	x
Nc1c2c(nc3ccccc13)CCC[C@H]2O	4%	2%	x	1%	x
Cc1ccc2cc3c(N)c(C(=O)N4CCOCC4)sc3nc2c1	-3%	13µM*	>77	-5%	11*
Cc1ccc(C2=N/C(=C/N3CCOCC3)C(=O)O2)cc1	-1%	20µM*	>77	1%	x
OC[C@@H]1NC[C@@H](O)[C@H]1O	2%	3%	x	-1%	x
Cc1cc(N2CCOCC2)nc2ccc(NC(=O)CCC(=O)N3CCC(C)CC3)cc12	-2%	-19%	1.7*	-1%	x
Nc1nc(-c2nc3ccccc3[nH]2)cs1	1%	13µM*	>77	-1%	u
Cc1ccc2nc3sc(C(=O)N4CCOCC4)c(N)c3cc2c1	1%	2µM*	>77	-3%	1.8*
COC(=O)c1sc2nc3c(cc2c1N)COC(C)(C)C3	u	13µM*	x	-22%	x
O=C(O)CC[C@@H](NC(=O)c1ccccc1C(=O)O)C(=O)O	-2%	-1%	x	1%	x
c1cncc(Nc2nc(-c3cccnc3)cs2)c1	0%	-3%	u	0%	x
CCOC(=O)c1cnc(-n2nc(C)cc2C)nc1N(C)C	0%	13µM*	>77	0%	11*
COc1ccccc1Nc1nc(N)nc(CN2CCCCCC2)n1	-2%	1%	x	-3%	>57
CCOc1cc(C(=O)Nc2cc(C)on2)cc(OCC)c1OCC	0%	-1%	>77	-1%	>57
O=C1c2ccccc2C(=O)N1Cc1nn2c(-c3ccc(Cl)cc3)nnc2s1	-2%	0%	7.8*	0%	>57
N#Cc1cc2cc3c(cc2nc1N1CCCCC1)OCCO3	x	13µM*	>77	u	>57
COc1ccc2c(c1)c(C(=O)CN1CCN(C(=O)c3ccco3)CC1)c(C)n2C	-2%	2%	>77	-1%	>57
CCOC(=O)c1ccc(NC(=O)c2cc3ccccc3o2)cc1	-1%	u	x	-1%	x
O=C(Nc1ccc(-c2cn3ccccc3n2)cc1)c1cc(Br)ccc1O	-2%[11.5 µM]	-2%[11.4 µM]	x	-4%[11.5 µM]	x
SMILES	Caspase-1 inhib	Luciferase inh	GBA activity	Casp7 inh	PK Bst
Cc1cccc(/N=C/c2c(O)cc(C)oc2=O)n1	-12%	3%	>77	-9%	>57
CN(C)CN1CSC(=S)N(CN(C)C)C1	-1%[11.5 µM]	0%[11.4 µM]	x	2%[11.5 µM]	x
CCc1nnc(NC(=O)CSc2nnc(Cc3ccccc3)o2)s1	3%	2%	u	0%	>57
CC(=NCc1ccco1)c1c(C)[nH]n(-c2nc3ccccc3s2)c1=O	1%	2µM*	>77	-1%	x
NC=O	-3%	x	x	-2%	x
CCOC(=O)c1sc(NC(=O)CSc2nncs2)c(C(=O)OCC)c1C	-6%	-36%	9.6*	-4%	>57
CCOc1ccccc1NC(=O)CCC(=O)Nc1ccc2nc(N3CCN(C)CC3)cc(C)c2c1	3%	u	9.6*	-1%	>57
CC(Sc1ccc2c(c1)OCCO2)C(=O)Nc1ccc2c(c1)OCO2 (centres undefined)	0%	1%	15*	9%	>57
CCn1c(SCC(=O)Nc2ccc(N3CCOCC3)c(Cl)c2)nnc1-c1ccc(N)cc1	0%	13µM*	>77	1%	x
c1c[nH]cn1	0%	x	x	1%	x
Cc1cc(C)c(C)c(S(=O)(=O)NCc2ccco2)c1C	0%	0%	>77	-1%	11*
O=C(COC(=O)c1cc2ccccc2o1)c1ccccc1	-1%	13µM*	x	0%	x
